About 79,000 compounds went through this panel and 15% of them were active in at least one assay; those are over-represented in the sample as a whole. Activity calls are given as the source filed them. Rule as the data show it: active = growth inhibition above about 70%; inactive = the rest.
Columns and labels:
[1] = NCI Yeast Anticancer Drug Screen. Data for the rad52 strain (AID 147);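 also: 0% = growth of vehicle-treated control cultures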; conditions: S. cerevisiae rad52 mutant growth inhibition, active compounds read high
Outline: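 The repair-mutant yeast strain was incubated with compounds, then growth was read and inhibition derived relative to vehicle.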

[2] = NCI Yeast Anticancer Drug Screen. Data for the wt1 strain (AID 149);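 also: 0% = growth of vehicle-treated wt1 cultures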; conditions: S. cerevisiae wt1 strain (SPY 50644) growth inhibition, active compounds read high
Outline: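 Vehicle-normalised growth inhibition; strain wt1; compound exposure.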

[3] = NCI Yeast Anticancer Drug Screen. Data for the rad50EPP+ strain (AID 151);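 also: 0% = growth of vehicle-treated control cultures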; conditions: S. cerevisiae rad50 mutant strain, active compounds read high
Outline: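 Vehicle-normalised growth inhibition; rad50EPP+ yeast strain, altered in DNA damage repair, compound-treated.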

[4] = NCI Yeast Anticancer Drug Screen. Data for the mgt1 strain (AID 153); conditions: S. cerevisiae mgt1 mutant growth inhibition, active compounds read high
Outline: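 Vehicle-normalized growth inhibition is determined in mgt1 yeast, a strain selected for a defined alteration in DNA repair or cell cycle control.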

[5] = NCI Yeast Anticancer Drug Screen. Data for the rad50 strain (AID 155);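 also: 0% = growth of vehicle-only cultures of the same strain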; conditions: S. cerevisiae rad50 strain growth inhibition, active compounds read high
Outline: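 A DNA repair-deficient yeast mutant serves as the test organism; compound-induced growth inhibition is calculated against vehicle-treated cells.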

[6] = NCI Yeast Anticancer Drug Screen. Data for the mec2-1 strain (AID 157); conditions: S. cerevisiae mec2-1 strain, active compounds read high
Outline: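 Mutant yeast (mec2-1) grown with compound; growth inhibition relative to vehicle control reported.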

[7] = NCI Yeast Anticancer Drug Screen. Data for the rad14 strain (AID 159);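 also: 0% = growth of vehicle-treated control cultures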; conditions: S. cerevisiae rad14 strain growth inhibition, active compounds read high
Outline: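 Vehicle-treated cultures served as the baseline for growth inhibition of a DNA repair-mutant yeast strain exposed to each compound.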

[8] = NCI Yeast Anticancer Drug Screen. Data for the sgs1 mgt1 strain (AID 161);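 also: 0% = growth of cultures given vehicle only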; conditions: S. cerevisiae sgs1 mgt1 strain, active compounds read high
Outline: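 Compounds are added to genetically altered yeast, and growth is compared with cultures given vehicle alone to give percent inhibition.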

[9] = NCI Yeast Anticancer Drug Screen. Data for the CLN2oe strain (AID 163);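 also: 0% = growth of vehicle-only control cultures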; conditions: S. cerevisiae CLN2oe strain, active compounds read high
Outline: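 Compounds are applied to yeast harbouring a defined cell-cycle control change; reduced growth compared with vehicle-treated controls gives the value.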

[10] = NCI Yeast Anticancer Drug Screen. Data for the cln2 rad14 strain (AID 165);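 also: 0% = growth equal to vehicle treated cultures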; conditions: S. cerevisiae cln2 rad14 strain, active compounds read high
Outline: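 Readout is yeast growth inhibition versus vehicle-treated controls, using a strain with cln2 and rad14 alterations exposed to compound.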

[11] = NCI Yeast Anticancer Drug Screen. Data for the bub3 strain (AID 167); conditions: S. cerevisiae bub3 mutant strain, active compounds read high
Outline: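 Inhibition values come from growth of compound-treated mutant yeast normalised to vehicle-treated controls.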

[12] = NCI Yeast Anticancer Drug Screen. Data for the wt2 strain (AID 169);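 also: 0% = growth of vehicle-treated yeast cultures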; conditions: S. cerevisiae wt2 strain growth inhibition, active compounds read high
Outline: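 Against vehicle-treated controls, the growth of yeast exposed to each compound was compared, and the inhibition was recorded.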

[13] = NCI Yeast Anticancer Drug Screen. Data for the mlh1 strain (AID 171);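 also: 0% = growth of vehicle-treated control cultures of the same strain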; conditions: S. cerevisiae mlh1 strain growth inhibition, active compounds read high
Outline: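 Measured: yeast growth. Reference: vehicle-treated controls. Organism: strain with a defined alteration affecting DNA damage repair or cell cycle control, treated with compound.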

[14] = NCI Yeast Anticancer Drug Screen. Data for the sgs1 strain (AID 173);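 also: 0% = growth of vehicle-only control cultures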; conditions: S. cerevisiae sgs1 mutant, active compounds read high
Outline: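 Each compound was added to cultures of the altered yeast strain. Growth was recorded, and inhibition was derived by comparison with vehicle controls.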

[15] = NCI Yeast Anticancer Drug Screen. Data for the mlh1 rad18 strain (AID 175); conditions: S. cerevisiae mlh1 rad18 strain growth inhibition, active compounds read high
Outline: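 Genetically defined yeast (DNA repair-deficient) exposed to compounds; growth inhibition determined relative to vehicle.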

[16] = NCI Yeast Anticancer Drug Screen. Data for the rad18 strain (AID 177); conditions: S. cerevisiae rad18 mutant growth inhibition, active compounds read high
Outline: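 Vehicle-treated cultures served as the baseline for scoring compound-induced growth inhibition in DNA-repair-mutant yeast.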

[17] = at 5.0 µM (retest, dose inferred, filed as 0.5)
[18] = at 50.0 µM (retest, dose inferred, filed as 5.0)

Measured: growth inhibition

CC(=O)O/N=C1C=C/C(=C(/C#N)c2ccccc2)C=C/1C
inactive: [1]; at 1.2 µM 6% | [1]; at 3.7 µM 15% | [1]; at 11.0 µM 63% | [2]; at 1.2 µM 3% | [2]; at 3.7 µM 5% | [2]; at 11.0 µM 24% | [3]; at 1.2 µM 43% | [4]; at 1.2 µM 2% | [4]; at 3.7 µM 6% | [5]; at 1.2 µM 5% | [5]; at 3.7 µM 10% | [5]; [17] 41% | [5]; at 11.0 µM 37% | [6]; at 1.2 µM -1% | [6]; at 3.7 µM 4% | [6]; [17] 16% | [6]; at 11.0 µM 19% | [7]; at 1.2 µM 1% | [7]; at 3.7 µM 7% | [7]; at 11.0 µM 25% | [9]; at 1.2 µM -6% | [9]; at 3.7 µM 0% | [9]; at 11.0 µM 16% | [10]; [17] 4% | [11]; at 1.2 µM -8% | [11]; at 3.7 µM -11% | [11]; [17] 0% | [11]; at 11.0 µM 4% | [12]; at 1.2 µM 2% | [12]; at 3.7 µM 7% | [12]; at 11.0 µM 65% | [13]; at 1.2 µM 3% | [13]; at 3.7 µM 8% | [13]; at 11.0 µM 53% | [14]; at 1.2 µM 21% | [14]; at 3.7 µM 54% | [15]; [17] 49% | [16]; at 1.2 µM 12% | [16]; at 3.7 µM 26% | [16]; at 11.0 µM 56%
active: [1]; at 33.0 µM 99% | [1]; at 100.0 µM 96% | [2]; at 33.0 µM 99% | [2]; at 100.0 µM 97% | [3]; at 3.7 µM 81% | [3]; at 11.0 µM 95% | [3]; at 33.0 µM 97% | [3]; at 100.0 µM 94% | [4]; at 11.0 µM 75% | [4]; at 33.0 µM 99% | [4]; at 100.0 µM 96% | [5]; at 33.0 µM 98% | [5]; [18] 98% | [5]; at 50.0 µM 99.5% | [5]; at 100.0 µM 94% | [6]; at 33.0 µM 99% | [6]; [18] 98% | [6]; at 50.0 µM 99.5% | [6]; at 100.0 µM 96% | [7]; at 33.0 µM 99% | [7]; at 100.0 µM 96% | [8]; [17] 77% | [8]; [18] 99% | [8]; at 50.0 µM 99.2% | [9]; at 33.0 µM 99% | [9]; at 100.0 µM 96% | [10]; [18] 98% | [10]; at 50.0 µM 99% | [11]; at 33.0 µM 99% | [11]; [18] 99% | [11]; at 50.0 µM 99.5% | [11]; at 100.0 µM 91% | [12]; at 33.0 µM 99% | [12]; at 100.0 µM 96% | [13]; at 33.0 µM 99% | [13]; at 100.0 µM 95% | [14]; at 11.0 µM 94% | [14]; at 33.0 µM 99% | [14]; at 100.0 µM 95% | [15]; [18] 98% | [15]; at 50.0 µM 98.8% | [16]; at 33.0 µM 99% | [16]; at 100.0 µM 95%

O=C1Oc2ccccc2C(=O)/C1=C/N1C(=O)N/C(=C\c2ccccc2Br)C1=O
inactive: [1]; at 1.2 µM 1% | [1]; at 3.7 µM 4% | [1]; at 11.0 µM 13% | [1]; at 33.0 µM 43% | [2]; at 1.2 µM 4% | [2]; at 3.7 µM 7% | [2]; at 11.0 µM 8% | [2]; at 33.0 µM 18% | [2]; at 100.0 µM 55% | [3]; at 1.2 µM -2% | [3]; at 3.7 µM 1% | [3]; at 11.0 µM 6% | [3]; at 33.0 µM 21% | [3]; at 100.0 µM 57% | [4]; at 1.2 µM 0% | [4]; at 3.7 µM 1% | [4]; at 11.0 µM 7% | [4]; at 33.0 µM 25% | [5]; at 1.2 µM -2% | [5]; at 3.7 µM -11% | [5]; [17] -6% | [5]; at 11.0 µM -3% | [5]; at 33.0 µM 40% | [5]; [18] 54% | [6]; at 1.2 µM 1% | [6]; at 3.7 µM 1% | [6]; [17] -15% | [6]; at 11.0 µM 7% | [6]; at 33.0 µM 27% | [6]; [18] 5% | [6]; at 50.0 µM 56.1% | [7]; at 1.2 µM 1% | [7]; at 3.7 µM 2% | [7]; at 11.0 µM 13% | [7]; at 33.0 µM 59% | [8]; [17] -3% | [8]; [18] 17% | [9]; at 1.2 µM -3% | [9]; at 3.7 µM 4% | [9]; at 11.0 µM 14% | [9]; at 33.0 µM 33% | [9]; at 100.0 µM 56% | [10]; [17] 15% | [10]; [18] 13% | [10]; at 50.0 µM 39.5% | [11]; at 1.2 µM 0% | [11]; at 3.7 µM -1% | [11]; [17] 7% | [11]; at 11.0 µM 6% | [11]; at 33.0 µM 29% | [11]; [18] 33% | [12]; at 1.2 µM 1% | [12]; at 3.7 µM 2% | [12]; at 11.0 µM 6% | [12]; at 33.0 µM 33% | [13]; at 1.2 µM 0% | [13]; at 3.7 µM 5% | [13]; at 11.0 µM 12% | [13]; at 33.0 µM 43% | [14]; at 1.2 µM 2% | [14]; at 3.7 µM 5% | [14]; at 11.0 µM 14% | [14]; at 33.0 µM 54% | [15]; [17] 4% | [15]; [18] 52% | [16]; at 1.2 µM -1% | [16]; at 3.7 µM 1% | [16]; at 11.0 µM 6% | [16]; at 33.0 µM 51%
active: [1]; at 100.0 µM 91% | [4]; at 100.0 µM 96% | [5]; at 50.0 µM 91.9% | [5]; at 100.0 µM 95% | [6]; at 100.0 µM 86% | [7]; at 100.0 µM 97% | [8]; at 50.0 µM 89.7% | [11]; at 50.0 µM 94.5% | [11]; at 100.0 µM 83% | [12]; at 100.0 µM 96% | [13]; at 100.0 µM 97% | [14]; at 100.0 µM 96% | [15]; at 50.0 µM 95.5% | [16]; at 100.0 µM 94%

C/C1=C/C2OC(=O)C3(C)C2C(CC2(C)OC1=CC2=O)OC3(O)C(C)C (stereo unspecified)
active: [3]; at 33.0 µM 72% | [3]; at 100.0 µM 91% | [4]; at 100.0 µM 93% | [8]; [18] 87% | [8]; at 50.0 µM 82.4%
inactive: [1]; at 1.2 µM -27% | [1]; at 3.7 µM -33% | [1]; at 11.0 µM -32% | [1]; at 33.0 µM -60% | [1]; at 100.0 µM -39% | [2]; at 1.2 µM -23% | [2]; at 3.7 µM -29% | [2]; at 11.0 µM -42% | [2]; at 33.0 µM -16% | [2]; at 100.0 µM -33% | [3]; at 1.2 µM -9% | [3]; at 3.7 µM -1% | [3]; at 11.0 µM 32% | [4]; at 1.2 µM -21% | [4]; at 3.7 µM -18% | [4]; at 11.0 µM 8% | [4]; at 33.0 µM 68% | [5]; at 1.2 µM -25% | [5]; at 3.7 µM -29% | [5]; [17] 16% | [5]; at 11.0 µM -38% | [5]; at 33.0 µM -57% | [5]; [18] 21% | [5]; at 50.0 µM 6.75% | [5]; at 100.0 µM -47% | [6]; at 1.2 µM -16% | [6]; at 3.7 µM -27% | [6]; [17] 18% | [6]; at 11.0 µM -27% | [6]; at 33.0 µM -18% | [6]; [18] 24% | [6]; at 50.0 µM -27.4% | [6]; at 100.0 µM -24% | [7]; at 1.2 µM -27% | [7]; at 3.7 µM -20% | [7]; at 11.0 µM -34% | [7]; at 33.0 µM -39% | [7]; at 100.0 µM -16% | [8]; [17] 21% | [9]; at 1.2 µM 4% | [9]; at 3.7 µM 22% | [9]; at 11.0 µM 13% | [9]; at 33.0 µM 0% | [9]; at 100.0 µM 10% | [10]; [17] 27% | [10]; [18] 29% | [10]; at 50.0 µM 7.4% | [11]; at 1.2 µM -8% | [11]; at 3.7 µM -19% | [11]; [17] 22% | [11]; at 11.0 µM -20% | [11]; at 33.0 µM -35% | [11]; [18] 16% | [11]; at 50.0 µM -16.7% | [11]; at 100.0 µM -28%

Reference: PubChem BioAssay (NCI)
